Bioassay records deposited in PubChem by National Center for Advancing Translational Sciences (NCATS).
In the library only some 15% were active in any assay of this set; here they are far more common.
Sm TGR block: qHTS Assay for the Inhibitors of Schistosoma Mansoni Peroxiredoxins | Schistosoma mansoni thioredoxin glutathione reductase (TGR), Q962Y6 | hit rate 3% among 360,000 | Potency, µM (top dose mostly 114 µM), inactives show top-dose activity change, negative = inhibition, usual class: inhibitors | purified TGR, DTNB reduction, TNB absorbance 405 nm; also: potency is read from the fitted curve at half-maximal effect; % is scaled to controls: 0 for no effect and ±100 for the full control effect; nearly all actives have a fitted effect of over 60% in size
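Kinetic colorimetric format: TGR-catalysed, NADPH-driven DTNB reduction monitored via TNB absorbance. Enzyme dispensed at 20 nM; compound exposure 15 min at room temperature before reaction start.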
HCMV antiviral: qHTS Assay for inhibitors of the human cytomegalovirus (HCMV). HFF cells, HCMV-luciferase reporter, 72 h; active compounds read low. activity change, negative = inhibition, % at 57.5 µM. hit rate 4.5% among 410,000; in the data active = activity change below about -60%; inconclusive = no clear call, values can overlap the other calls; inactive = above about -39%; also: % is scaled to controls: 0 for no effect and ±100 for the full control effect
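After 16 h attachment at 37C, HFF cells received test compound and HCMV-luciferase (1 PFU/cell); reporter luminescence read 72 h later, data normalized against buffer-only and known inhibitor Salinomycin.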
HCV inh: qHTS Assay for Inhibitors of Hepatitis C Virus (HCV); Huh7.5.1 HCVcc-Cre infection, luciferase reporter, 44 h; Potency, µM (series often up to 41.8 µM), for the others: at the highest dose activity change, negative = inhibition, actives largely listed as inhibitors; hit rate 3.4% among 340,000; AID 651820, 2012; also: potency is read from the fitted curve at half-maximal effect; % is scaled to controls: 0 for no effect and ±100 for the full control effect
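Seed cells (1,000/well) for 4 h; treat with compound and infect with HCVcc-Cre, moi about 0.5. Incubate 44 h, then detect luciferase activity.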
Pf growth 48h: Primary qHTS for delayed death inhibitors of the malarial parasite plastid, 48 hour incubation | hit rate 5.9% among 310,000 | Potency, µM (titrated, usually from 28.7 µM), without a hit: at the highest dose activity change, negative = inhibition, actives largely listed as inhibitors | AID 504832, 2011 | P. falciparum luciferase growth in erythrocytes, 48 h; also: potency is read from the fitted curve at half-maximal effect; % is scaled to controls: 0 for no effect and ±100 for the full control effect
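Firefly luciferase activity from engineered P. falciparum reports growth; inhibitors lower the luminescent signal. Cultures contained 2% hematocrit erythrocytes at 0.1% final parasitemia.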
Pf growth 96h: Primary qHTS for delayed death inhibitors of the malarial parasite plastid, 96 hour incubation; P. falciparum luciferase reporter growth, 96 h; Potency, µM (titrated, usually from 28.7 µM), for the others: top-dose activity change, negative = inhibition, actives largely listed as inhibitors; hit rate 6.9% among 320,000; AID 504834, 2011; also: potency is read from the fitted curve at half-maximal effect; % is scaled to controls: 0 for no effect and ±100 for the full control effect
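96 h incubation, 37 C, 5% CO2, of luciferase-reporter P. falciparum-infected RBCs (2% hematocrit, 0.05% parasitemia final) with test compounds; endpoint luminescence.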
SARS PLP yeast: qHTS of Yeast-based Assay for SARS-CoV PLP; S. cerevisiae expressing SARS-CoV PLpro, growth rescue; Potency, µM (titrated, usually from 32.9 µM), without a hit: at the highest dose activity, positive = growth rescue, actives largely listed as activators; hit rate 0.19% among 330,000; calls by dose curve; also: potency is read from the fitted curve at half-maximal effect; 0% is about no effect; nearly all actives have a fitted effect of over 55% in size
Active calls of the source: *; [ ] = remark or other dose. Unless noted, calls follow the shape of the dose curve; as a rule, active = well fitted curve in the direction sought with a large enough effect; inconclusive = small, poorly fitted or top-dose-only effect, or another doubt; inactive = no such curve, though single readings can be large; an effect the other way counts as inactive or inconclusive.

Screening CC(=O)c1ccc(Sc2nnnn2-c2ccccc2)c([N+](=O)[O-])c1 returned Sm TGR block 35µM*, HCMV antiviral -67*, HCV inh inconclusive, Pf growth 48h -24%, Pf growth 96h 0% and SARS PLP yeast -66%.
Screening Cc1noc(C)c1COc1ccc(C(=O)OCC(=O)Nc2ccc(C(=O)N(C)C)cc2)cc1 returned Sm TGR block -1%, HCMV antiviral -20, HCV inh 15%, Pf growth 48h -12%, Pf growth 96h 29% and SARS PLP yeast -4%.
For Cc1sc2ncnc(NCC(C)(C)N3CCOCC3)c2c1C the results were Sm TGR block 3%, HCMV antiviral -40, HCV inh 5.6µM*, Pf growth 96h inconclusive and SARS PLP yeast 2%.
Screening COc1ccc2sc3cccc(NCCN(C)C)c3c(=O)c2c1 returned HCMV antiviral 2.
For Cc1ccc(/C=C/C(=O)NCc2ccc3c(c2)OCO3)o1 the results were Sm TGR block 13µM*, HCMV antiviral -62*, HCV inh 1%, Pf growth 48h -5%, Pf growth 96h -27% and SARS PLP yeast -25%.
CC(Sc1nnc2ccccn12)C(=O)Nc1ncc(Cl)cc1Cl (stereo not given) was read as Sm TGR block 9%, HCMV antiviral 70, HCV inh -7%, Pf growth 48h 31%, Pf growth 96h 76% and SARS PLP yeast 2%.
O[C@@H]1CN(Cc2cccs2)[C@@H](c2ccccc2)C[C@H]1n1cc(-c2ccc(F)cc2)nn1 was read as HCMV antiviral 19.
`CCOc1ccccc1CNc1ncnc2ccc(-c3c(C)noc3C)cc12` gave Sm TGR block inconclusive, HCMV antiviral -28, Pf growth 48h inconclusive, Pf growth 96h inconclusive and SARS PLP yeast -8%.
`CCCC(=O)N(C)c1nnc(-c2ccc(OC)cc2)s1` gave Sm TGR block -1%, HCMV antiviral -22, HCV inh -3%, Pf growth 48h 76%, Pf growth 96h 10µM* and SARS PLP yeast 8%.
For O=C1CC(c2ccccc2)c2cccc(F)c21 (stereo not given) the results were Sm TGR block -1%, HCMV antiviral -1, HCV inh 19%, Pf growth 48h 12%, Pf growth 96h 24% and SARS PLP yeast 0%.
Screening Cc1nc2sc(C(c3ccco3)N3CCN(c4cccc(Cl)c4)CC3)c(O)n2n1 (stereo not given) returned Sm TGR block 0%, HCMV antiviral -17, HCV inh inconclusive, Pf growth 48h 10%, Pf growth 96h 0% and SARS PLP yeast 19%.
CC1CN(S(=O)(=O)c2ccc(CN3C(=O)c4cccnc4C3=O)cc2)c2ccccc2O1 (stereo not given) was read as Sm TGR block 8%, HCMV antiviral -36, HCV inh 14%, Pf growth 48h 29%, Pf growth 96h inconclusive and SARS PLP yeast -1%.
`S=C(Nc1ccc(Cl)cc1)NC1CCN(Cc2ccccc2)CC1` gave Sm TGR block 1%, HCMV antiviral -35, HCV inh 11µM*, Pf growth 48h inconclusive, Pf growth 96h 6.6µM* and SARS PLP yeast -20%.
For N#Cc1cnc(SCCc2ccccc2)nc1N the results were Sm TGR block -10%, HCMV antiviral 40, HCV inh 2.2µM*, Pf growth 48h 72%, Pf growth 96h 19% and SARS PLP yeast -9%.
Cc1nn(-c2ccccc2)c2nc(N)c(C#N)c(-c3ccc(F)cc3)c12 was read as Sm TGR block 1%, HCMV antiviral -18, HCV inh inconclusive, Pf growth 48h 12µM*, Pf growth 96h inconclusive and SARS PLP yeast -1%.
Screening COc1ccccc1Nc1nc(-c2ccccc2O)nc2ccccc12 returned Sm TGR block 15%, HCMV antiviral -70*, HCV inh 4µM*, Pf growth 48h inconclusive, Pf growth 96h inconclusive and SARS PLP yeast 3%.
COCCCNC(=O)CS(=O)(=O)Cc1nc(-c2cccc(OC)c2)oc1C was read as Sm TGR block inconclusive, HCMV antiviral 5, HCV inh -2%, Pf growth 48h 35%, Pf growth 96h 33% and SARS PLP yeast 1%.
`CC(=O)Nc1sc2c(c1C(N)=O)CCCC2` gave Sm TGR block -22%, HCMV antiviral -17, HCV inh -5%, Pf growth 48h 8%, Pf growth 96h 4% and SARS PLP yeast -3%.
`COc1ccc2c(c1)CC1(CN2C)C(=O)NC(=O)N(c2ccc(C)cc2)C1=O` (stereo not given) gave Sm TGR block 50µM*, HCMV antiviral 8, HCV inh 5%, Pf growth 48h -17% and SARS PLP yeast 1%.
`CC1(C)C[C@H]2C=C(C=O)[C@]3(C=O)C[C@]3(C)[C@H]2C1` gave Sm TGR block 50µM*, HCMV antiviral 9, HCV inh 3.2µM*, Pf growth 48h inconclusive, Pf growth 96h inconclusive and SARS PLP yeast -75%.
`CC(C)(C)C(=O)NCCc1nc(-c2ccccc2)no1` gave HCMV antiviral inconclusive and HCV inh 8%.
Screening C/C(=N\O)C(C)(C)Nc1cccc(Br)c1 returned Sm TGR block 6%, HCMV antiviral 27, HCV inh inconclusive, Pf growth 48h 11%, Pf growth 96h 33% and SARS PLP yeast -2%.
Screening O=C(c1cccc(Cl)c1)N1CCC(=O)N([C@H](COCc2cccc(Cl)c2)Cc2ccccc2)CC1 returned HCMV antiviral 5.
COc1ccc(-c2[nH]c(-c3ccc(Cl)cc3)nc2SCC(=O)Nc2nccs2)cc1 was read as Sm TGR block -14%, HCMV antiviral -79*, HCV inh inconclusive, Pf growth 48h inconclusive, Pf growth 96h -82% and SARS PLP yeast 0%.
Screening Cc1ccc(CCNC(=O)CN2C(=O)COc3ccc(S(=O)(=O)N4CCCC4)cc32)cc1 returned Sm TGR block 8% and HCMV antiviral -87*.
CCOc1ccc(Br)cc1/C(C)=N\NC1=NCCN1 was read as Sm TGR block -1%, HCMV antiviral inconclusive, HCV inh 4.5µM*, Pf growth 48h inconclusive and SARS PLP yeast -15%.
OCc1ccc2c(c1)c(-c1ccc3c(c1)OCCO3)c(-c1ccccc1)n2-c1ccccc1 was read as Sm TGR block -9%, HCMV antiviral 7, HCV inh inconclusive, Pf growth 48h inconclusive, Pf growth 96h 4.7µM* and SARS PLP yeast -5%.
Screening Nc1nnc(SCc2ccc(F)cc2)s1 returned Sm TGR block 8%, HCMV antiviral -14, HCV inh 10%, Pf growth 48h 21% and Pf growth 96h inconclusive.
`Cc1c(Br)c(O)c(Br)c(O)c1/C=N/n1c(-c2ccccc2)n[nH]c1=S` gave Sm TGR block 35µM*, HCV inh -7%, Pf growth 48h 11%, Pf growth 96h 9% and SARS PLP yeast -3%.
Screening NC(=O)[C@H]1CC2(CC(c3cccc(NC(=O)CC(c4ccccc4)c4ccccc4)c3)=NO2)CN1C(=O)c1ccccc1C(=O)c1ccccc1 (stereo not given in full) returned Sm TGR block 1%, HCMV antiviral -10, HCV inh -18%[8.37 µM], Pf growth 48h 9.3µM*, Pf growth 96h 8.3µM* and SARS PLP yeast -2%.
